Activity calls are given as the source filed them.
Tests used:
[1] = biological target: Albumin (Bos taurus) (UniProt P02769); test: bovine serum albumin binders on microarray, profiling panel, artefact control for SMM control protein annotation, biochemical, small-molecule microarray, Alexa647 label, 635/667 nm fluorescence (AID 1118); details: BSA-A647 binding, fluorescence 635 nm, higher = more signal;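 note: score merges 667 nm emission intensity and signal-to-noise per printed compound spot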
[2] = small-molecule microarray binders of probe aXIP, primary screen, biochemical, NeuroSMM set, 635/667 nm fluorescence (AID 1119); details: higher = more signal, called active from +8 up or from −8 down;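 note: probe is the protein aXip251-270 applied at 1 µg/mL to compound-printed slides; binding of probe to printed compounds measured as 667 nm fluorescence plus signal to noise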
[3] = small-molecule binders of probe aNOTCH3, primary screen, biochemical, small-molecule microarray, 635/667 nm fluorescence (AID 1120); details: higher = more signal;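 note: probe is a biotin-tagged antibody raised against NOTCH3 rather than NOTCH3 protein; score merges spot fluorescence near 667 nm with spot signal to noise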
[4] = small-molecule binders of probe aNOTCH2, primary screen, biochemical, small-molecule microarray, 635/667 nm fluorescence (AID 1121); details: higher = more signal;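 note: score merges feature fluorescence read at 667 nm with its signal to noise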
[5] = biological target: Carbonic anhydrase 2 (Homo sapiens) (UniProt P00918); test: CAII small-molecule binders, profiling panel, biochemical, small-molecule microarray, Alexa647-labelled CAII (AID 1122); details: CAII-A647 binding fluorescence, higher = more signal
[6] = COS7 lysate on small-molecule microarray, probe aHis, 635 nm (AID 1123); details: COS7 cell lysate, fluorescence, higher = more signal;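 note: z-score combines 667nm fluorescence intensity with signal-to-noise per printed compound spot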
[7] = compound binding in COS7 lysate, probe aLAP1, primary screen, cell lysate, small-molecule microarray (AID 1124); details: probe aLAP1, fluorescence, higher = more signal;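 note: lysate comes from COS7 cells expressing LAP1 and is applied at 0.3 µg/mL; score merges spot fluorescence near 667 nm with signal-to-noise over triplicate slides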
[8] = system: Sam68 (KHDRBS1); test: Sam68 small-molecule binders, primary screen, biochemical, small-molecule microarray, 635 nm fluorescence (AID 1125); details: small-molecule microarray binding, higher = more signal;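 note: score merges 667 nm channel intensity with signal to noise over triplicate slides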
[9] = system: Chordin-like protein 2 (CHRDL2); test: CHRDL2 small-molecule binders, primary screen, biochemical, small-molecule microarray, 635 nm fluorescence (AID 1126); details: small-molecule microarray binding, fluorescence 635 nm; higher = more signal;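 note: printed compound slides probed with Chrdl2 protein at 4 µg/mL for 1 h at 4 C; score merges 667 nm emission intensity with signal to noise over three replicate slides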
[10] = biological target: Concanavalin-A (Canavalia ensiformis) (UniProt P02866); test: ConA small-molecule binders, primary screen, artefact control for SMM control protein annotation, biochemical, small-molecule microarray, Alexa647 label, 635 nm (AID 1127); details: ConA-A647 binding fluorescence, higher = more signal;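 note: z combines 667 nm emission intensity with signal-to-noise across three replicate slides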
Chain of Concanavalin-A (Canavalia ensiformis) (P02866 whole entry, looked up): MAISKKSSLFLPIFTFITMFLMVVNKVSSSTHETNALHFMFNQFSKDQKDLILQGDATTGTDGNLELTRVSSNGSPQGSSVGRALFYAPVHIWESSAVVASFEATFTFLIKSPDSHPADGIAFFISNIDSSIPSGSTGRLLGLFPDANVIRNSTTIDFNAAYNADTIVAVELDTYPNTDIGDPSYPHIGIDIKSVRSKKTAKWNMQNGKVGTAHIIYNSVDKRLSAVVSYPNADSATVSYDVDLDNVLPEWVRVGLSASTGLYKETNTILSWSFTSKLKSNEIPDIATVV

Chain of Albumin (Bos taurus) (P02769 whole entry, looked up): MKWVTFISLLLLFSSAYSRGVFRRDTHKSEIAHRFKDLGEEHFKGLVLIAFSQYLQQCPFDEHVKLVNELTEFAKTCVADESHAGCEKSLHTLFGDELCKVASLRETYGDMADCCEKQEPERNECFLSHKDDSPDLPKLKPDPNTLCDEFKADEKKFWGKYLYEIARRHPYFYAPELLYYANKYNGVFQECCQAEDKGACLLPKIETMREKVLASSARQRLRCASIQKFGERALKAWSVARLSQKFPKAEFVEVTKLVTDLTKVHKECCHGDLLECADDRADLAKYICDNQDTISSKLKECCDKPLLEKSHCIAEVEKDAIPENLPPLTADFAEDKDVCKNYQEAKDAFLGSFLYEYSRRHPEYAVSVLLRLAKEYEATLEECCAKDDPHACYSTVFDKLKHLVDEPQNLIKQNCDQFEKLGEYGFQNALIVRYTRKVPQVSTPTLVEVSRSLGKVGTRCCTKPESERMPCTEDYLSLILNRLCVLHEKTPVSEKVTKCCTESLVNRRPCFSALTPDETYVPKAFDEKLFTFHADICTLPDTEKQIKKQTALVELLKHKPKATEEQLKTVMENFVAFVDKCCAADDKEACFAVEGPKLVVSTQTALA

Compound | composite z-score [1] | composite Z-score [2] | composite z-score [3] | composite z-score [4] | composite z-score [5] | composite z-score [6] | composite z-score [7] | composite z-score [8] | composite z-score [9] | composite z-score [10]
CCCc1cc2c(n1Cc1ccc(OC)cc1)C(C)C1CN(C(=O)c3ccccc3)C(C)(C(=O)OC)C21 (stereo not given) | 1.08 | -0.41 (inactive) | 0.223 | 0.16 | 0.571 | 3.13 | 0.746 | 1.25 | -1.63 | 1.18
Cc1ccccc1C(O)C1C=CC2C(=O)N(C)C(=O)C2N1Nc1ccc([N+](=O)[O-])cc1[N+](=O)[O-] (stereo not given) | 0.953 | 0.451 (inactive) | 0.338 | -0.108 | 0.671 | 2.47 | 0.288 | 1.29 | -0.723 | 1.16
O=C1N(Cc2ccccc2)c2ccccc2[C@H]2OC(c3ccc(OCCCO)cc3)=N[C@@]12CCS(=O)(=O)c1ccccc1 | 0.273 | -0.313 (inactive) | 0.0538 | -0.112 | 0.692 | 2.83 | 0.948 | 1.29 | 0.376 | 0.54
CN(C)CCCCNC(=O)[C@H]1C[C@H]2C(=O)N[C@@H](CCCC[N+](C)(C)C)C(=O)N2[C@H]1c1cccc(OCCO)c1 | -0.355 | 2.15 (inactive) | -0.0774 | -0.112 | 0.798 | 0.726 | 0.448 | 1.15 | 1.23 | 1
COCCOC(=O)N1C(=O)[C@@]2(c3cc(C#CCCO)ccc31)[C@H](C(=O)NC[C@H](O)c1ccccc1)[C@H]1C(=O)O[C@H](c3ccccc3)[C@H](c3ccccc3)N1[C@@H]2c1ccccc1OCCO | -0.919 | 0.427 (inactive) | 0.252 | 0.177 | 0.0771 | 1.33 | 1.32 | 1.3 | 0.969 | 1.09
O=C1O[C@@H](c2ccccc2)[C@@H](c2ccccc2)N2[C@@H](c3ccc(O)cc3)[C@]3(C(=O)Nc4ccc(C#CC5(O)CCCCCC5)cc43)[C@@H](C(=O)N3CCN(c4ncccn4)CC3)[C@H]12 | 0.77 | 0.95 (inactive) | -0.0558 | -0.123 | 0.604 | 1.87 | 0.333 | 1.31 | -0.106 | 1.13
N#Cc1ccc(NN2C(C(O)c3ccco3)C=CC3C(=O)N(c4ccccc4)C(=O)C32)cc1 (stereo not given) | 0.488 | 0.499 (inactive) | 0.188 | -0.0148 | 0.89 | 1.5 | 0.687 | 0.0163 | 0.111 | 0.458

Reference: PubChem BioAssay
